This note sets out measurements from PubChem BioAssay (EPA / NIEHS).

What is called AC50 is the concentration giving half of the maximal activity seen.

Assay [1] in a line: TOX21_p53_BLA_p2_viability: Viability Assessment in the Tox21 HCT-116 p53 Agonism Beta-lactamase Assay, Phase 2 (AID 2283591).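 Note: compound exposure lasted 16 h at 37 °C; actives lower the ATP signal meaning cytotoxicity.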 In outline: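 HCT-116 p53-bla cells (4000/well) rested 5 h at 37C, then received compounds in DMSO (217-fold dilution) for 16 h at 37C, 5% CO2. After the CCF4 read, CellTiter-Glo was added; ATP luminescence was read after 30 min at room temperature.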

For assay [2], the target named is Cellular tumor antigen p53 (Homo sapiens) (UniProt P04637). The assay is described as follows: TOX21_p53_BLA_p2_ratio: Tox21 HCT-116 p53 Agonism Beta-lactamase Assay, Ratio, Phase 2 (AID 2283592). Summed up:
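Plated HCT116 p53-bla cells (4000/well) received compound after 5 h, then 16 h at 37C/5% CO2. CCF4-AM added, 2 h RT. Ratio of 460 to 530 nm emission taken as the p53 reporter signal.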

Assay [3] shares this target. The assay is described as follows: TOX21_p53_BLA_p3_ratio: Tox21 HCT-116 p53 Agonism Beta-lactamase Assay, Ratio, Phase 3 (AID 2283596). In outline: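 Cells were seeded at 4000/well, rested 5 h at 37C, then dosed with DMSO compound solutions (217-fold dilution) for 16 h. CCF4-AM substrate was loaded for 2 h at room temperature, and the 460/530 nm emission ratio was fitted for gain of signal versus DMSO.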

For assay [4] the target is unchanged. The assay is described as follows: TOX21_p53_BLA_p5_ratio: Tox21 HCT-116 p53 Agonism Beta-lactamase Assay, Ratio, Phase 5 (AID 2283599). In outline:
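HCT-116 cells carrying a p53-inducible beta-lactamase reporter were seeded at 4000 cells/well and dosed after 5 h with compound in DMSO (217-fold dilution). After 16 h at 37C, CCF4-AM substrate was added for 2 h, and the 460/530 nm emission ratio was scored as gain-of-signal versus DMSO.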

The nature of assay [5]: TOX21_p53_BLA_p5_viability: Viability Assessment in the Tox21 HCT-116 p53 Agonism Beta-lactamase Assay, Phase 5 (AID 2283600). Summed up: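 Workflow: seed 4000 cells per well, wait 5 h, add compounds (DMSO, 217-fold dilution), incubate 16 h, load CCF4-AM 2 h, add CellTiter-Glo, read luminescence after 30 min.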
Assay [6] addresses Cellular tumor antigen p53 (Homo sapiens) (UniProt P04637). The assay is described as follows: TOX21_p53_BLA_p4_ratio: Tox21 HCT-116 p53 Agonism Beta-lactamase Assay, Ratio, Phase 4 (AID 2283601). In outline: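 HCT116 cells carrying an inducible beta-lactamase reporter were plated at 4000 cells/well, rested 5 h, then exposed to compounds in DMSO (217-fold dilution) for 16 h at 37C. CCF4-AM substrate was loaded 2 h at room temperature; 460/530 nm emission ratio scored gain-of-signal versus DMSO.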

The nature of assay [7]: ACEA_ER_AUC_viability: ACEA Biosciences xCELLigence Real-Time Cell Analysis on Estrogen Receptor Agonism for Viability (AID 2283782).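 Note: hit means loss of impedance signal meaning reduced cell growth or viability.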 Summed up:
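Continuous-exposure impedance cell analysis uses T-47D cells in charcoal-stripped serum, eight 1:4 dilutions topping at 100 uM final, biological duplicate. Area under the growth curve at 80 h is fitted against DMSO baseline.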

Assay [8] in a line: CCTE_Harrill_HTTr_Viability_MCF7: CCTE's 6-hour Cell Viability Assessment for the High-Throughput Transcriptomics (HTTr) Platform, in MCF-7 cells cultured in DMEM + 10% fetal bovine serum, Harrill Lab (AID 2284010; active = hit-call score of the fitted dose curve at least 0.9, where 1 is the maximum; inactive = score below 0.9). Summed up: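 Eight-point concentration series, six-hour exposure. Propidium iodide exclusion imaged to assess membrane integrity as a cytotoxicity readout; bidirectional fitting was done with DMSO as negative control and activity baseline.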

A short description of assay [9]: CCTE_Harrill_HTTr_Apoptosis_MCF7: CCTE's 6-hour Apoptosis Assessment for the High-Throughput Transcriptomics (HTTr) Platform, in MCF-7 cells cultured in DMEM + 10% fetal bovine serum, Harrill Lab (AID 2284011; active = hit-call score of the fitted dose curve at least 0.9, where 1 is the maximum; inactive = score below 0.9). Summed up:
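MCF-7 (DMEM + 10% FBS), 384-well; 8-pt dilution series, 6 h chemical exposure; caspase-3/7 activation via CellEvent Caspase 3/7 Green, HCI; bidirectional fit vs DMSO.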

Assay [10] in a line: CCTE_Harrill_HTTr_CellCount_MCF7: CCTE's Cell Proliferation Assessment for the High-Throughput Transcriptomics (HTTr) Platform, Harrill Lab (AID 2284012).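 Note: count of Hoechst-stained nuclei per well by high-content imaging in MCF-7 cells; cells exposed to compound for six hours; intended direction is loss of nuclei count meaning fewer cells.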 In outline:
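For this full-screen endpoint, MCF-7 cultures received eight compound dilutions for six hours. Well nuclei counts from Hoechst imaging were analyzed relative to DMSO.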

Records with an inconclusive call do not appear. The source made the active and inactive calls. Rule for the calls, unless noted: active = hit-call score of the fitted dose curve at least 0.9, where 1 is the maximum; inconclusive = response in the unintended direction; inactive = score below 0.9.

Chain of Cellular tumor antigen p53 (Homo sapiens) (P04637 whole entry, looked up): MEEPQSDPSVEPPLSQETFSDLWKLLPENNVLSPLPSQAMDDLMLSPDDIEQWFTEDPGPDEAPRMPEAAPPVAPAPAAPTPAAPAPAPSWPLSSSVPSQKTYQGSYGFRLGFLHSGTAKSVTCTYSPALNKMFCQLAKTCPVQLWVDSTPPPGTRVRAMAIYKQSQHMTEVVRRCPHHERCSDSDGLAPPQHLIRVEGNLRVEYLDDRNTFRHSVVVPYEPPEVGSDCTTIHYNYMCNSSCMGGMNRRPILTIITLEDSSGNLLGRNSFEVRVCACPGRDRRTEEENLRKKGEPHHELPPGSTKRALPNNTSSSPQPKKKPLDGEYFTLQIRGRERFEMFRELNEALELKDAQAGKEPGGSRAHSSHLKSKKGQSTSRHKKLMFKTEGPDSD

On to `C[C@@]12C(=O)OC(=O)[C@]1(C)C1CCC2O1`, for which the result in assay [1], in [3], in assay [4] and in [5] was inactive. Besides, the AC50 in assay [2] was 446 nM (active); in [6], 2910 nM (active).
In the case of `CC1=CC(=O)CC(C)(C)C1=O`, the outcome in assay [1], in assay [2], in assay [3], in [4], in [5] and in assay [6] was inactive.
Consider `O=Cc1ccc(Cl)cc1`, for which the outcome in assay [1], in [2], in assay [3], in assay [4], in [5] and in assay [6] was inactive.
`O=[N+]([O-])c1ccccc1Nc1ccccc1`: the call in [1], in [2], in assay [3], in assay [4], in assay [5] and in assay [6] was inactive.
As for `NCCCNCCCCNC(=O)C(O)NC(=O)CCCCCCN=C(N)N` (centres undefined), the outcome in [1], in assay [2], in [3], in [4], in assay [5] and in assay [6] was inactive.
As to `CC(C(=O)O)c1ccc2c(c1)[nH]c1ccc(Cl)cc12` (centres undefined), the molecule was classed as inactive in assay [1], in [2], in assay [3], in [4], in assay [5] and in [6].
With `CCOC(=O)COc1ccc2c(C)c(CCN(CC)CC)c(=O)oc2c1`, the outcome in assay [1], in assay [2], in assay [3], in assay [4], in [5] and in assay [6] was inactive.
Take `CC(C)[C@@H](N)C(=O)O`: the molecule was classed as inactive in assay [1], in assay [2], in assay [3], in [4], in assay [5] and in assay [6].
`Nc1cc(=O)[nH]c(N)n1`: the outcome in assay [1], in [2], in assay [3], in assay [4], in assay [5] and in assay [6] was inactive.
Regarding `C/C=C/c1ccc(OCC)c(O)c1`, the result in assay [1], in assay [2], in assay [3], in assay [4], in assay [5] and in assay [6] was inactive.
Turning to `CCCCC`, the result in [1], in assay [2], in assay [3], in assay [4], in [5] and in assay [6] was inactive.
For the molecule `CC(=O)Oc1cccc(C)c1`, the call in assay [1], in assay [2], in assay [3], in assay [4], in [5] and in [6] was inactive.
Take `CC1CCC(NC(=O)N(CCCl)N=O)CC1` (centres undefined): the outcome in [1], in assay [2], in [3], in assay [4], in [5] and in assay [6] was inactive.
On to `C[S+](CC[C@H](N)C(=O)O)C[C@H]1O[C@@H](n2cnc3c(N)ncnc32)[C@H](O)[C@@H]1O` (some centres undefined), for which the outcome in assay [1], in [2], in assay [3], in assay [4], in assay [5] and in assay [6] was inactive.
Consider `CCCCCC=CCC1CC(=O)OC1=O` (centres undefined), for which the outcome in assay [1], in assay [2], in assay [3], in assay [4], in [5] and in assay [6] was inactive.
In the case of H-RKDVY-OH, the molecule was classed as inactive in [1], in assay [2], in assay [3], in assay [4], in assay [5] and in assay [6].
Turning to `CCC(=O)OC`, the molecule was called inactive in assay [1], in assay [3], in [4], in assay [5] and in [6]. Also, the AC50 in [2] was 82700 nM (active).
In the case of `CC1=C(C(=O)O)N2C(=O)[C@@H](NC(=O)[C@H](N)c3ccc(O)cc3)[C@H]2SC1`, the outcome in [1], in assay [2], in assay [3], in assay [4], in assay [5] and in assay [6] was inactive.
For the molecule `CCC(=O)OC(=O)CC`, the call in assay [1], in assay [2], in [3], in [4], in assay [5] and in assay [6] was inactive.
Consider `N#Cc1c(N(CC(=O)O)CC(=O)O)sc(C(=O)O)c1CC(=O)O`, for which the call in assay [1], in assay [2], in assay [3], in assay [4] and in [6] was inactive.
In the case of `CCCC/C=C/CCCCO`, the result in assay [1], in [2], in assay [3], in assay [4], in assay [5] and in assay [6] was inactive. The AC50 in [7] is 50000 nM (active).
As for `ON=C1CCCC1`, the outcome in assay [1], in assay [2], in assay [3], in assay [4] and in assay [6] was inactive.
Consider `C=CCSCC1Nc2cc(Cl)c(S(N)(=O)=O)cc2S(=O)(=O)N1` (centres undefined), for which the result in assay [1], in assay [2], in [3] and in assay [6] was inactive. Further, the AC50 in [4] was 0.059 nM (active).
As to `CN1CCCCC1CCN1c2ccccc2Sc2ccc(S(C)=O)cc21` (centres undefined), the molecule was classed as inactive in assay [1], in assay [2], in [3], in assay [4] and in [6].
Take `CC[C@@H](C(=O)[C@@H](C)[C@@H](O)[C@H](C)[C@@H]1O[C@@H]([C@@H](CC)C(=O)O)CC[C@@H]1C)[C@H]1O[C@]2(C=C[C@@H](O)[C@]3(CC[C@@](C)([C@H]4CC[C@](O)(CC)[C@H](C)O4)O3)O2)[C@H](C)C[C@@H]1C`: the outcome in assay [1], in assay [2], in assay [3], in [4] and in assay [6] was inactive.
For `CCN(CC)c1cccc(O)c1`, the molecule was called inactive in assay [1], in assay [2], in assay [3], in assay [4] and in assay [6].
With `CC(=O)N[C@@H]([C@@H](O)[C@H](O)[C@H](O)CO)[C@@H](O)CC(=O)C(=O)O`, the outcome in assay [1], in assay [2], in assay [3], in assay [4] and in [6] was inactive.
On to `c1ccc2c(c1)OCC(CN1CCCCC1)O2` (centres undefined), for which the molecule was called inactive in assay [1], in [2], in assay [3], in [4] and in assay [6].
Consider `OCCCC1CCCCC1`, for which the call in assay [1], in assay [2], in assay [3], in assay [4], in assay [5] and in assay [8] was inactive. Besides, the outcome in assay [9] and in assay [10] was inactive.
